Compound activity deposited in PubChem by Corson Lab, School of Medicine, Indiana University.
FECH block – inhibitors of human ferrochelatase; P22830; purified FECH, Ni-mesoporphyrin absorbance 550 nm; calls only at 10 µM (by protocol); actives 3.3% (n = 20,000); AID 1671448;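 active means enzyme reaction rate more than 3 SD below the solvent-only control wells on the same plate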;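 further: lower slope than DMSO wells means FECH inhibition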
Target sequence (P22830 whole entry, looked up): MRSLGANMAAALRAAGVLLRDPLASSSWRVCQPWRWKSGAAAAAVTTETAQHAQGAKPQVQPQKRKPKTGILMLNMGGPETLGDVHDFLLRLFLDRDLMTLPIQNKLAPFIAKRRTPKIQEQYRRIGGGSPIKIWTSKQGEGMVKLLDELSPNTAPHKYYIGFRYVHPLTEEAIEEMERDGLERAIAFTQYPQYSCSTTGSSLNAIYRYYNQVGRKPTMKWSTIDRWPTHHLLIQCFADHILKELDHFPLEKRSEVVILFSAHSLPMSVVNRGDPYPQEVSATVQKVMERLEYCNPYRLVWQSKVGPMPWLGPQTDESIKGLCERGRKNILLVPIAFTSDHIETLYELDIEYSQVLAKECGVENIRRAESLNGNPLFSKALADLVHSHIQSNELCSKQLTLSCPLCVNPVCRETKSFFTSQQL
The depositor's hits bear a star; i = inactive; + = active, no number. The entries come from a sample that favours hits as a whole.

SMILES | FECH block
c1ccc(Cc2n[nH]c(Cn3nc4ccccc4n3)n2)cc1 | i
Cc1cc(C)c(CN2CCC3(CCNC(=O)CC3)CC2)c(C)c1 | +
CCc1c(C)nc2ncnn2c1Sc1ccc(NC(=O)Nc2ccc3c(c2)OCCO3)cc1 | +
CCOC(=O)c1cc2ccsc2n1CC(=O)Nc1ccccc1F | i
CC(C)NC(=O)c1nc[nH]c1C(=O)NC1CCCC1 | i
O=C(CN1CCCN(Cc2cccc(F)c2)S1(=O)=O)Nc1ccccc1 | i
O=C(c1ccc(=O)[nH]n1)N1CCC(c2cc(-c3ccccc3Cl)n[nH]2)CC1 | i
O=C(Nc1ccccc1CCc1nc2ccccc2[nH]1)C1CCCN(S(=O)(=O)N2CCCC2)C1 (stereo not given) | i
O=C(CN1CCCN(Cc2ccc(Cl)cc2)S1(=O)=O)Nc1ccc(F)cc1 | i
NS(=O)(=O)c1ccc(NC(=O)CN2C(=O)c3ccccc3S2(=O)=O)cc1 | i
O=C(CN1CCN(Cc2ccc(F)cc2Cl)S1(=O)=O)NCc1ccccc1Cl | +
Cc1ccc(OCC(=O)N2CCC3(CC2)C(=O)N(C)c2ccccc23)cc1 | i
CC(Oc1ccccc1-c1ccnc2c1ccn2C)C(N)=O (stereo not given) | i
Cc1ccccc1NCc1cc(=O)n2[nH]c(NCc3ccc(F)cc3)nc2n1 | +
Cc1cc2cccc(C(=O)N3[C@H]4CCNC[C@@H]3CC4)c2o1 | i
CCCn1c(CNS(=O)(=O)c2ccc(Cl)cc2)nc2cccnc21 | i
Cc1ccc(NC(=O)CN2CCN(Cc3cc(C)ccc3C)S2(=O)=O)cc1 | i
COc1ccc(CNC(=O)N2CCN(c3cc(-c4ccccc4C)ncn3)CC2)cc1 | i
CCOc1ccccc1NCc1nc2nc3c(c(=O)n2[nH]1)CCC3 | i
Cc1cccc(Cn2c(CNS(=O)(=O)c3ccc(F)cc3)nc3cccnc32)c1 | i
Cc1cccc(NC(=O)CN2CCCN(Cc3ccc(Cl)cc3)S2(=O)=O)c1 | i
Cn1cc(CN(C(=O)c2cnc(-c3ccccc3)nc2)C2CC2)cn1 | i
O=C(Nc1ccc2c(c1)OCO2)N1CCC(n2cc(C3CCCC3)nn2)CC1 | i
CCCC(C)CN1CCC(n2cc(-c3ccccc3)nn2)CC1 (stereo not given) | i
Cc1cccc(C(=O)Nc2ccccc2Sc2c(C)c(C)nc3ncnn23)c1 | +
SMILES | FECH block
CCc1ccccc1NC(=O)CCn1cnc(-c2ccccc2)c1C1CC1 | i
Cc1cccc2oc(CNC(=O)C(c3cccc(F)c3)N(C)C)nc12 (stereo not given) | i
CCc1ccc(NS(=O)(=O)c2ccc(C(=O)N(C)C)s2)cc1 | i
CNc1ncccc1C(=O)NC1CC(=O)N(CCc2cccc(Cl)c2)C1 (stereo not given) | i
CCc1c(C)nc2ncnn2c1Sc1ccccc1NC(=O)COc1ccc(C)cc1 | i
O=C(Cc1ccccc1)NCC(=O)N1CCC(c2nc(-c3ccc(F)cc3)no2)CC1 | i
O=C(Nc1nc2n(n1)C(c1ccccc1Cl)C=C(c1ccc(Cl)cc1)N2)c1ccc(F)cc1 (stereo not given) | i
Cc1ccc(-c2ccnc(NCc3cc(=O)[nH]cn3)n2)c(C)n1 | i
CC(C)CNS(=O)(=O)c1ccc(N2C(=O)CCS2(=O)=O)cc1 | i
COc1ccc(OC)c(Nc2nc(N3CCCC(C)C3)nc3c2cnn3-c2ccccc2)c1 (stereo not given) | i
O=C(CN1CCN(Cc2ccccc2F)S1(=O)=O)Nc1ccc(F)c(Cl)c1 | i
CCc1cc(=O)[nH]c(SCc2nc(-c3cccc(Cl)c3)oc2C)n1 | i
O=C(NCc1cccnc1)c1nc[nH]c1C(=O)N1CCC(O)(c2ccc(Cl)cc2)CC1 | i
COc1cc(C(=O)N2CCC(CCn3cccn3)CC2)ccc1O | i
Cc1cnc(CN(C)C(=O)c2n[nH]c3ccccc23)[nH]1 | i
CCc1c(C)nc2ncnn2c1Sc1ccc(NC(=O)Nc2cccc(C(=O)OC)c2)cc1 | i
CN1CC(=O)N(CC(=O)Nc2ccc(-c3ccno3)cc2)c2ccccc2C1=O | +
O=C(CN1c2ccc(F)cc2-c2ccccc2S1(=O)=O)NC(c1ccccc1)c1ccccc1 | i
Cc1nc2ncnn2c(Sc2ccccc2NC(=O)COc2ccc(Cl)cc2)c1C | i
Cc1ccc(NCc2nc3nc4c(c(=O)n3[nH]2)CCC4)cc1Cl | +
CC(=O)c1cccc(-n2cnnc2Cn2cccn2)c1 | i
c1cnc2c(-c3nccn3CCc3cnc[nH]3)cccc2c1 | i
COc1cccc(N2CCN(C(=O)c3nc4ccccc4n(C)c3=O)CC2)c1 | +
COc1ccc(-c2nc(CN(C)Cc3nncn3C)c(C)o2)c(C)c1C | i
Cc1ccc(NC(=O)CN2C(=O)CCc3cc(S(=O)(=O)N4CCCC4)ccc32)nc1 | i
Cc1cc(C)n2c(SCc3cc(=O)n4oc(C)cc4n3)nnc2n1 | i
CCN1CCN(Cc2cc(=O)n3[nH]c(-c4ccc(C(C)(C)C)cc4)nc3n2)CC1 | i
CC(C)c1ccc(S(=O)(=O)NCc2nc3cccnc3n2C)cc1 | i
COc1ccc(Cl)cc1NCc1nc2nc3c(c(=O)n2[nH]1)CCC3 | i
